Experimental findings from PubChem BioAssay (NCI) are described below.

Where “and” joins values, the source holds several entries; their conditions need not be identical. Equal entries are not always repeated. This is part of a sample that, as a whole, favours compounds with a hit. Of some 83,000 tested, about 20% had one in any assay.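 The test compound was applied at a single concentration to cells in 96-well plates for 48 hours, and percent growth was recorded.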 Calls of active or inactive are those of the source.

The first assay deals with HCC-2998 colon. Description: NCI-60 one-dose screen, 48 h (100 = growth as untreated, 0 = no growth, -100 = all killed). To be noted: 10 µM. Here is the method: Growth inhibition of the HCC-2998 human tumor cell line is measured as a screen for anti-cancer activity. Cells are grown in 96 well plates and exposed to the test compound for 48 hours. Compounds are tested at a single concentration, which is 10^-5 M for most compounds. The reported endpoint is percent growth (GI% or GIPRCNT), where numbers from 0 - 100% represent growth inhibition, and numbers from -100% - 0 represent cell death. For example, a value of 40 represents 60% growth inhibition. A value of 0 means no net growth occurred over the course of the experiment. A value of -40 indicates 40% of cells at the beginning of the experiment died by the end of the experiment. A value of -100 means all cells are dead at the end of the experiment.
NCI-60 Human Tumor Cell Lines Screen was performed using the standard one-dose NCI protocol, which is described in more detail at https://dtp.cancer.gov/discovery_development/nci-60/default.htm.
Compounds with GIPRCNT values below 10 were considered active. Activity score was based on GIPRCNT using the following formula: […]
Score is 0 for GIPRCNT values of 100 or above, 50 for GIPRCNT values of 0, and 100 for GIPRCNT values of -100.
With `S=c1nc[nH]c2nc[nH]c12`, the growth is 23.2% (inactive).

Staying with this assay, now noted: 10 µM unless noted.
As for `CCC(C)NC(=O)c1ccccc1C` (stereo not given), the growth is 96.7% (inactive).
On the same count and under the same terms, the same measure for `CNc1ccc(O)cc1`: 124% (inactive) and 105% (inactive); for `CC1(CO)CCCC1NCCNC1CCCC1(C)CO` (stereo not given): 99.4% (inactive) and 118% (inactive).
Take `OCc1ccccc1F`: the growth is 93.2% (inactive).
On to `O=C(O)C(Cc1ccc(OS(=O)(=O)Cc2ccccc2)cc1)NS(=O)(=O)Cc1ccccc1` (stereo not given), for which the growth was 115% (inactive).
Same read-out and setting: the same measure for `CC1(C)CC(=O)NC1=O`: 102% (inactive); for `Cc1cc(NC(=O)NC(=O)c2ccccc2N(C)C)ccc1Oc1ncc(Br)cn1`: 1.35% (active) and 50.4% (inactive).
As for `COc1ccc2oc3cc(NCCN(C)C)ccc3c(=O)c2c1`, the growth was 97.4% (inactive) and 77.1% (inactive).
On the same count and under the same terms, the same measure for `COc1ccc(COC=O)cc1`: 94.3% (inactive); for `C(#CCN1CCOCC1)CCCN1CCOCC1`: 99.6% (inactive) and 98.9% (inactive).
The same measure, in the same setting: then `N#Cc1c[nH]n2ccnc12`, with 113% (inactive); and `NNc1ncnc2cccc(Cl)c12`, with 104% (inactive); and `O=C(O)c1cccc(Br)c1`, with 122% (inactive) and 103% (inactive).
Still for that read-out and setting: then `O=C(O)c1ccc2c3ccc(C(=O)O)c4c(C(=O)O)ccc(c5ccc(C(=O)O)c1c25)c43`, with 76.9% (inactive); and `Cc1cc(=NO)cc(C)n1O`, with 120% (inactive); and `Cc1c(Cl)cc(Cl)c(N)c1Cl`, with 113% (inactive).
For `COc1ccc(CCl)c(C)c1OC`, the growth is 100% (inactive).
For `CCOC(=O)C(N)Cc1cc(I)c(O)c(I)c1` (stereo not given), the growth was 104% (inactive) and 96.6% (inactive).
Still for that read-out and setting: the same measure for `C/C(CC(C)C)=N/NC(N)=S`: 101% (inactive); for `CC(=O)Oc1cc(C)c(OC(C)=O)c(C)c1C`: 105% (inactive); for `CC1OS(=O)OC1C` (stereo not given): 99.3% (inactive) and 118% (inactive).
For `CCC(C)(O)CCC(C)(O)CC` (stereo not given), the growth was 87.7% (inactive).
`COc1cc2oc3cc(=O)cc4oc(-c5ccccc5)cc(c2c2c1CCC(c1ccccc1)O2)c43` (stereo not given): the growth is 60.7% (inactive).
On the same count and under the same terms, the same measure for `O=C1c2cccnc2-c2ncccc21`: 112% [100 µM] (inactive); for `COc1ccc(-n2[nH]c3c(cnc4ccccc43)c2=O)cc1`: 69.2% (inactive) and 107% (inactive); for `COC(=O)c1nc(=S)[nH]c(C(=O)OC)c1C(=O)c1ccc(OC)cc1`: 118% (inactive).
Take `O=C(O)c1c2c(nc3ccccc13)Cc1ccccc1-2`: the growth is 98.3% (inactive) and 99.9% (inactive).
Still for that read-out and setting: then `CCOC(=O)CN1CCC(C(=O)OCC)CC1`, with 103% (inactive); and `N#CC1c2ccccc2C=CN1C(=O)c1ccccc1` (stereo not given), with 109% (inactive) and 115% (inactive); and `C/C=C(/C(=O)NC(N)=O)C(C)C`, with 115% (inactive).
On the same count and under the same terms, the same measure for `CCOP(=O)(OCC)/C(C#N)=C/c1c(C)[nH]c2ccccc12`: 107% (inactive).
For the molecule `CC(C)(C)C1=CC(=O)C(C(C)(C)C)=CC1=O`, the growth was 94.4% (inactive) and 101% (inactive).
`O=C(Nc1ccccc1)OCC(CN1CCCCC1)OC(=O)Nc1ccccc1` (stereo not given): the growth is 94% (inactive) and 98.4% (inactive).
With `OCCCc1ccccc1`, the growth is 108% (inactive).
Consider `O=C(N=C1C(=O)C2(CCCCC2)C2(N=C(c3ccccc3)OC2=O)C12CCCCC2)c1ccccc1` (stereo not given), for which the growth is 59.2% (inactive).
As to `Nc1ccccc1SC(CC(=O)c1ccccc1)c1cccc([N+](=O)[O-])c1` (stereo not given), the growth is 110% (inactive).
For the molecule `O=C(O)C1CSCN1` (stereo not given), the growth was 133% (inactive) and -20.6% (active).
`CC(NC(=O)CCl)c1ccccc1` (stereo not given): the growth is 106% (inactive).

The assay is the same for the next values; noted with them: 50 µM.
Regarding `S=c1nc[nH]c2nc[nH]c12`, the growth was 31% (inactive).
